Screens deposited in PubChem by National Center for Advancing Translational Sciences (NCATS).
An excerpt weighted towards active compounds, which were near 21% of everything screened.
NS1 inh = blocks influenza NS1 protein function | actives 0.4% (n = 270,000) | Potency, µM (titrated, usually from 46.1 µM), without a hit: at the top dose activity, positive = more growth | AID 2326; calls by dose curve; further: potency means the concentration at half of the fitted maximal effect; actives are rising curves; nearly all actives have a fitted effect of over 50% in size
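Compounds were scored for reversing the slow growth caused by influenza A NS1 in S. cerevisiae, measured by optical density at 600 nm. Assay medium contained 2% galactose at pH 6.0; NS1-free yeast of the same strain were the positive control.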
Pf growth 48h = P. falciparum growth inhibition at 48 hours (one generation). P. falciparum luciferase growth in erythrocytes, 48 h. AID 504832. actives 5.9% (n = 310,000). Potency, µM (highest dose often 28.7 µM), without a hit: at the top dose activity change, negative = inhibition, actives largely listed as inhibitors; further: potency means the concentration at half of the fitted maximal effect; on the % scale 0 is the no-effect control and ±100 the full control effect
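Growth was read as firefly luciferase luminescence after a 48 h, 37 C, 5% CO2 exposure of compounds to reporter-bearing P. falciparum cultures (0.1% parasitemia, 2% hematocrit final) in Albumax-supplemented RPMI 1640.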
CHX counter = counter-screen hit for Shiga toxin inhibitors, cycloheximide | actives 12% (n = 300,000) | AID 2314 | cell reporter, cycloheximide protein synthesis inhibition counterscreen | max response, %; in the data active means max response mostly above about 13%, no sharp cut-off; inactive means mostly below about 14%; further: read at 38.3 µM for the half of the compounds with a filed dose; 0% is about no effect
Shiga inhibitor = blocks Shiga toxin action in Vero cells | Vero cells, Shiga toxin protein synthesis inhibition reporter | inhibition, % at 38.7 µM | actives 9.2% (n = 290,000); in the data active means inhibition mostly above about 28%, no sharp cut-off; inactive means mostly below about 43%; further: 0% is about no effect
Pf growth 96h = P. falciparum growth inhibition at 96 hour, primary screen for plastid delayed-death inhibitors; P. falciparum luciferase reporter growth, 96 h; Potency, µM (titrated, usually from 28.7 µM), for inactives: at the top dose activity change, negative = inhibition, usual class: inhibitors; actives 6.9% (n = 320,000); AID 504834; further: potency means the concentration at half of the fitted maximal effect; on the % scale 0 is the no-effect control and ±100 the full control effect
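Luminescence readout: decreased luciferase signal marks inhibited growth of reporter-expressing P. falciparum in infected red cells (2% hematocrit, 0.05% parasitemia final), exposed to compound two generations (96 h, 37 C, 5% CO2).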
* hit, by the source's call; ? = inconclusive; / = no result given; + = active, no number; [ ] = dose if it differs, or a comment. Unless noted, the call rests on the fitted dose curve; in most records, active means well fitted inhibition curve with a large enough effect; inconclusive means small, poorly fitted or top-dose-only effect, or another doubt; inactive means no such curve, though single readings can be large or run the other way.

SMILES | NS1 inh | Pf growth 48h | CHX counter | Shiga inhibitor | Pf growth 96h
CCCc1c(C)c2ccc(OCC(C)=O)cc2oc1=O | -102% | / | 49* | 94* | 27%
Cc1ccc(S(=O)(=O)Nc2ccc(-c3nc4cc(NS(=O)(=O)c5ccc(C)cc5)ccc4o3)cc2)cc1 | 10% | / | -2 | -5 | 4.1µM*
Cn1c(=O)c(C(=O)CN2CCc3ccccc32)c(N)n(Cc2ccccc2)c1=O | 23% | 12µM* | -1 | -10 | 8.3µM*
CCOC(=O)C1(Cc2ccccc2C(F)(F)F)CCN(C2CCC2)CC1 | -3% | ? | -3 | -3 | ?
CCOC(=O)CN1C(=O)CCSc2ccc(Cl)cc21 | -1% | 1% | -1 | -8 | ?
Cc1ccc(S(=O)(=O)CC(=O)c2ccccc2)cc1 | 3% | 0% | 21 | 65 | 24%
O=C(Nc1nnc(SCc2ccc(F)cc2)s1)C1CC(=O)N(c2ccc3c(c2)OCCO3)C1 (stereo not drawn) | 20% | 18% | 15* | 1 | -11%
C/C(=N/N1CCN(c2ccccn2)CC1)c1cccc([N+](=O)[O-])c1 | 1% | 23% | 15* | 22 | -13%
CC(C)CCNC(=O)c1ccc(CSCc2cccc(F)c2)o1 | -124% | / | 1 | 1 | 34%
COC(=O)c1[nH]c2ccc(F)cc2c1NC(=O)CCN1CCN(C(=O)c2ccco2)CC1 | -4% | 35% | -1 | 48 | ?
Cc1ccc(CSc2nnc(SCC(=O)N/N=C/C=C/c3ccco3)s2)cc1 | 18% | 39% | 16 | 3 | ?
Cc1ccc(NC(=O)c2ccccc2N(C)S(C)(=O)=O)cc1C | 2% | / | 6 | -1 | 12%
CCOc1ccc(NC(=O)COC(=O)c2ccc3c(c2)OCO3)cc1 | / | 31% | / | / | 56%
O=C1OCCC1Sc1nc(-c2ccccc2)cs1 (stereo not drawn) | 3% | 0% | 6 | -3 | 0%
O=C(Cc1nc2ccccc2s1)c1ccc(O)cc1O | -55% | ? | 41* | 65* | 51%
O=C(NC(NCc1cccnc1)C(Cl)(Cl)Cl)c1cccc2ccccc12 (stereo not drawn) | -12% | -24% | 0 | -5 | -22%
CCc1ccccc1NC(=S)NCc1ccc2c(c1)OCO2 | 9% | 9% | -4 | 8 | ?
COc1ccc(CN2CCN(Cc3c[nH]c4ccccc34)CC2CCO)cc1C (stereo not drawn) | ? | ? | -1 | -4 | ?
CC1=C(C(=O)NC(C)c2ccccc2)C2(CCC(C)CC2)OC1=O (stereo not drawn) | 1% | 11% | 1 | 14 | 6%
Cc1ccc(S(=O)(=O)n2nc(-c3ccco3)nc2SCc2ccccc2)cc1 | -33% | 43% | 34* | 86* | 9%
Cc1ccccc1C(=O)c1cccn1CC(=O)NCC(C)c1ccccc1 (stereo not drawn) | -12% | 15% | -4 | -4 | -14%
COCc1nc2oc3ccc(C)cc3c(=O)c2cc1C(=O)OC | 5% | 108% | 23* | 42 | 130%
COc1cccc(-c2nc(C=O)cs2)c1 | / | 5% | 13 | 31* | 5%
CCn1c(=O)cc(OCC(=O)Nc2ccccc2C#N)c2ccccc21 | -71% | -8% | -2 | -9 | -4%
CCOc1ccc(-c2nc(N)ncc2Oc2ccccc2Br)c(O)c1 | 5% | / | 8 | 13 | 3.3µM*
SMILES | NS1 inh | Pf growth 48h | CHX counter | Shiga inhibitor | Pf growth 96h
Cn1c(=O)c2c(ncn2C[C@@H](O)CO)n(C)c1=O | / | -4%[12.8 µM] | / | / | 12%[12.8 µM]
Cc1ccc(S(=O)(=O)c2ccccc2)cc1S | / | -9% | 9 | -6 | -3%
CC(=O)Oc1ccc(Cl)cc1/C=C/c1ccc2ccccc2n1 | -24% | 2.6µM* | 37* | 76* | ?
Cc1ccc(C)c(NS(=O)(=O)c2cc3c4c(c2)CC(=O)N4CCC3)c1 | 20% | 10µM* | -4 | -3 | 3%
CCN(CC)c1ccc(/C=C2\C(=N)N3N=C(CC(=O)N4CCOCC4)SC3=NC2=O)cc1 | 17% | -19% | 9 | 15 | ?
CN(CC(=O)OCC(N)=O)S(=O)(=O)c1ccc(Cl)cc1 | / | 9% | -1 | -9 | 0%
CCCCNC(=O)COC(=O)c1cc(C)oc1C | / | -1% | -1 | 5 | 38%
O=C(Nc1ccncc1)c1cccs1 | 0% | ? | -3 | -8 | ?
O=S(=O)(c1ccc(Oc2ccc(Cl)cc2)c(S(=O)(=O)N2CCCCC2)c1)N1CCCCC1 | ? | 4.7µM* | -3 | -12 | /
Cc1ccc(O)c(C2=NNC(c3ccc(Cl)cc3)C2)c1 (stereo not drawn) | -55% | ? | 59* | 70* | ?
Cc1ccc(Sc2ccccc2CN(C)C)c(N)c1 | / | / | 25* | 31 | /
CN(C)C(=O)C(=O)c1c(-c2ccccc2)cc2ccccn12 | -20% | -3% | 8 | 11 | 9%
NCCc1c[nH]c2ccc(OC(=O)C(=O)O)cc12 | -3% | / | / | / | /
O=C(CC1C(=O)NCCN1Cc1ccccn1)NCCc1ccccc1F (stereo not drawn) | 0% | 4.7µM* | 15 | 36* | ?
O=C(Nc1ccc(-c2cn3ccccc3n2)cc1)c1ccco1 | -19% | 219% | 58* | 68* | 128%
COc1cc(S(=O)(=O)N2CCOCC2)ccc1N | 7% | 9% | -5 | -2 | -2%
Cc1ccccc1C(=O)c1cccn1CC(=O)NCc1ccccc1 | / | 28% | 26* | 30* | 1%
Cc1cccc(-c2noc(CCc3ccccc3)n2)c1 | -19% | / | 40* | 81* | 8%
O=C(N/N=C\c1ccccc1OCc1ccccc1)c1ccco1 | -28% | 8.3µM* | 32* | 40* | ?
CCCc1ccc(OCc2ccc(C(=O)N3CCCC3)o2)cc1 | -63% | 10µM* | 22* | 149* | 23%
Cc1ccc(NC(=O)N2CCc3ccccc3C2)c(C)c1 | -9% | -6% | 42* | 65* | -18%
O=C(Nc1ccc(Cl)c(Cl)c1)c1ccc(Cn2cc(Cl)cn2)cc1 | -20% | ? | 32* | + | -17%
Cc1cccc(C(=O)O/N=C(\N)c2ccc(Cl)cc2)c1 | -36% | 66% | 56* | 71* | 200%
OCCC1CN(Cc2cccn2-c2ncccn2)CCN1CCc1ccccc1 (stereo not drawn) | -1% | -25% | -3 | -3 | 0%
O=C(O)CCc1cc(F)c(S(=O)(=O)N2CCN(S(=O)(=O)c3ccc4c(c3)OCCO4)CC2)cc1F | / | / | -2 | -6 | /
SMILES | NS1 inh | Pf growth 48h | CHX counter | Shiga inhibitor | Pf growth 96h
CN(C)S(=O)(=O)c1cccc(NC(=O)c2cccc(S(=O)(=O)N3CCc4ccccc43)c2)c1 | / | 5.9µM* | / | / | 9.3µM*
O=C(Cn1nnc2ccccc21)c1ccc(Br)cc1 | -2% | 43% | 35* | 48* | 48%
COc1ccc(C(=O)NCC(c2ccco2)N2CCc3ccccc32)c(OC)c1 (stereo not drawn) | / | 12µM* | / | / | 13µM*
CCOc1ccccc1NC(=O)NC1Cc2ccccc2C1 | 2% | ? | 0 | 12 | 8.3µM*
Cn1c(=O)n(C)c2cc(S(=O)(=O)N3CCOCC3)ccc21 | -3%[9.22 µM] | -10% | -2 | -15 | /
O=C(CCC(=O)N(CC(=O)NC1CCCCC1)Cc1ccccc1)Nc1ccccn1 | / | -9% | 10 | -2 | 6%
